Pf apPOL block – Pf-apPOL DNA polymerase inhibition; Recombinant Pf-apPOL, molecular beacon fluorescence, 1.5 h; inhibition, % at 10 µM; 0.25% of 210,000 active
mHTT-CaM PPI inh – disrupts binding of mutant huntingtin to calmodulin; P42858; AlphaScreen His-mHTT/GST-CaM binding, luminescence; inhibition, % at 15 µM; 3.6% of 190,000 active;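 also: 0% = both proteins with DMSO and 100% = one protein alone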
* = called active by the depositor; . = not tested or not shown; ! = repeats disagree. The entries come from a sample that favours hits as a whole. Rule as the data show it: active = inhibition above about 50%; inactive = the rest.

SMILES	Pf apPOL block	mHTT-CaM PPI inh
COC(=O)c1ccc(OCC2c3cc(OC)c(OC)cc3CCN2C(=O)c2ccc(OC)cc2)cc1 (stereo unspecified)	-4.1	47.1
COc1ccc(C2/C=C\CN(C(=O)C3CC3)[C@@H](Cc3ccccc3)C(=O)N2Cc2ccc(F)cc2)cc1 (stereo partly specified)	-0.9	91.2*
O=C(Cc1ccccc1F)N1CCC(c2cnn(-c3ccc(F)cc3)c2)CC1	-2.5	-15.5
CC1CCN(CC(O)COC2CCCC2)CC1 (stereo unspecified)	-2.1	-1.4
CCCCC(C(=O)O)N1C(=O)C(=Cc2cc(OC)c(OC)c(OC)c2)SC1=S (stereo unspecified)	-63.7	54.9*
O=C(Nc1cc(Cl)ccc1Cl)c1cc(S(=O)(=O)NC2CCCCC2)ccc1F	-3.5	-15.0
c1ccc2c(CN3CCN(Cc4ccc5c(c4)OCO5)CC3)c[nH]c2c1	-3.7	.
O=C(Nc1ccc(Nc2ccccc2)cc1)C1CC1c1ccccc1 (stereo unspecified)	-11.0	88.5*
COc1ccc(C2=NOC(C(=O)Nc3cc(OC)c(OC)c(OC)c3)C2)cc1 (stereo unspecified)	-0.1	14.6
CCn1c(-c2ccccc2)csc1=Nc1ccc(S(=O)(=O)O)cc1	-2.9	17.0
O=C(c1ccc(Cl)c(Cl)c1)N1CCC(=O)N([C@H](COCc2ccccc2)Cc2ccccc2)CC1	-4.0	99.6*
Cc1ccc(NC(NC(=O)c2cccc([N+](=O)[O-])c2)C(Cl)(Cl)Cl)c(C)c1 (stereo unspecified)	-1.9	62.0*
O=C(c1ccc(F)cc1)N1CCC(CCNS(=O)(=O)c2ccc(Cl)cc2)CC1	-0.3	55.1*
Cn1nc(-c2nc(-c3ccccc3)no2)c2c1CCN(C(=O)c1cccs1)C2	-0.2	21.3
COc1ccc(NC(=O)C2CC2)cc1OC	1.8	-0.4
Cc1nc2c(C(=O)NCc3ccccc3)cnn2c(C)c1Cc1ccc(Cl)cc1	-9.0	35.0
C=CCn1c(=N)n(CC(O)c2ccc(Br)cc2)c2ccccc21 (stereo unspecified)	-3.2	5.8
Cc1cccc(CNC(=O)c2nn(C)c3c2CN(C(=O)c2ccccc2C)CC3)c1	-12.2	26.6
COc1ccc(Cl)cc1NC(=O)CSc1nnc(CCc2nc3ccccc3[nH]2)o1	1.7	44.3
CCSc1nnc(NC(=O)Cc2csc(NC(=O)c3cnccn3)n2)s1	44.3	88.4*
CCc1ccc(-c2nc3cc(NC(=O)COc4ccc(OC)cc4)ccc3o2)cc1	5.5	6.0
COc1ccc(-c2csc(Nc3ccc(C)cn3)n2)cc1	-1.0	9.6
Cn1c(=O)n(Cc2ccc(Cl)c(Cl)c2)c2ccccc21	-5.2	77.6*
Cc1cc(NC(=O)c2ccccc2)cc(C)c1O	-2.7	-0.6
CCOc1cc(/C=C2\C(=O)ON=C2C)ccc1OCc1ccccc1	2.3	15.0
SMILES	Pf apPOL block	mHTT-CaM PPI inh
CC(=O)N(C)CC(=O)N1N=C(c2ccc(C)c(C)c2)CC1c1ccc(C)cc1 (stereo unspecified)	-2.0	58.4*
CCSc1nnc(-c2nn(C)c3c2CN(C(=O)Cc2ccccc2Cl)CC3)n1C	0.8	2.1
Cc1cc2c(c(C)c1Br)C(c1ccc3c(c1)OCO3)CC(=O)O2 (stereo unspecified)	-2.2	1.1
c1ccc(-c2csc(Nc3ncccn3)n2)nc1	-1.2	98.0*
COc1cccc2cc(C(=O)NC(C)=O)c(=Nc3ccc(Cl)cc3Cl)oc12	-0.2	0.0
COc1nccnc1NS(=O)(=O)c1ccc(NC(=O)c2cccc([N+](=O)[O-])c2)cc1	-1.9	2.0
COc1ccc(Br)cc1CNC(=O)CCc1cn(C)c2ccccc12	-14.9	24.0
CCC1CN(C(=O)Nc2ccccc2F)c2cc(Cl)ccc2O1 (stereo unspecified)	-0.8	-54.2
NNc1nc(-c2ccccc2)cs1	-7.9	57.5*
O=C1C(Nc2cccc(I)c2)=C(N2CCOCC2)C(=O)c2ccccc21	19.5	86.0*
COc1cccc2c1NC(c1ccccc1Br)C1CC=CC21 (stereo unspecified)	2.8	38.0
COc1cc2c(cc1N)OCO2	.	54.3*
O=C(c1cccs1)N1CC(C(=O)N2CCCC2)C2(CCCCC2)C1 (stereo unspecified)	-3.0	0.8
CCn1ncc(Br)c1C(=O)Nc1ccc(N(C)C)cc1	-6.8	56.0*
Cc1ccc(-n2cc(C(=O)N3CCN(c4ccccc4)CC3)c3ccccc3c2=O)cc1C	-0.8	74.0*
O=C(O)c1nnn(-c2cc(F)cc(F)c2)c1-c1ccccn1	2.1	-9.0
CCCC(=O)NC(c1ccco1)c1cc([N+](=O)[O-])c2cccnc2c1O (stereo unspecified)	4.9	100.0*
O=C(COc1ccc(F)cc1)N1CCC(CCOc2ccncc2)CC1	0.1	5.8
O=C(O)CCN1C(=O)C(=Cc2ccc([N+](=O)[O-])o2)SC1=S	50.5*	43.7
Cc1ccnc(Nc2ccc(N3CCN(C(=O)c4snnc4C)CC3)nn2)c1	-3.7	-7.7
O=C(CN1CCCC1)N1N=C(c2cccc(F)c2)CC1c1ccc2c(c1)OCO2 (stereo unspecified)	-4.3	97.6*
Cc1ccc(Cn2cc(CCC(=O)NCc3ccco3)c3ccccc32)cc1	-13.8	15.0
Cc1ccc(-n2c(SCC(=O)Nc3ccccc3Cl)nc3[nH]ncc3c2=O)cc1Cl	-3.8	41.0
Cc1cccc(-n2cnc3cc(C(=O)NC4CCCC4)ccc32)c1	3.6	10.0
Cc1cccc(-n2cnc3cc(C(=O)N4CCc5ccccc54)ccc32)c1	28.5	67.0*
SMILES	Pf apPOL block	mHTT-CaM PPI inh
Cc1ccc(CNC(=O)N2CCN(C3=CC4=NCC(C)N4C=N3)CC2)cc1 (stereo unspecified)	-0.2	-2.8
N#Cc1ccc(C(=O)N2CCCC(c3ccnc(Nc4ccccc4F)n3)C2)cc1 (stereo unspecified)	-0.3	0.3
Cc1nc(NC(=O)c2ccc(-n3ccnc3)nn2)sc1C	6.8	90.0*
Cc1ccc(S(=O)(=O)N(C)c2ccc(N)cc2)cc1	23.7	5.9
O=C(NCCCN1CCCC1)c1cc2n(n1)CCCN(Cc1ccc(Cl)cc1)C2=O	-5.4	52.1*
Cc1noc(COC2CCN(S(=O)(=O)c3ccccc3C)CC2)n1	1.5	-1.0
O=C(CCSc1ccccc1)NCCOc1ccc(-c2ccccn2)nn1	3.4	100.3*
O=C(Cn1ccc2c(=O)[nH]ccc21)Nc1ccc(Cl)cc1	46.4	14.8
O=C(Cc1ccc(F)cc1)NC1CCN(c2nnc3ccccn23)CC1	4.4	5.7
Cc1ccc(Nc2nc(-c3ccccc3)cs2)cc1	-8.8	64.0*
Cc1cc(C)n(-c2nnc(N)nn2)n1	.	1.8
Cc1cc(C(=O)Nc2c(C)cc(Br)cc2C)ccc1[N+](=O)[O-]	0.4	1.2
O=C(NCCc1c[nH]c2ccccc12)Nc1ccc(Cl)cc1	-2.9	.
CCOc1ccc(CN(CCc2ccc3c(c2)OCO3)Cc2cc(OC)c(OC)c(OC)c2)cc1	-5.1	11.2
CC(=O)N1CCC2(CC1)N=C(c1ccccc1O)CC(c1ccc(F)c(Cl)c1)N2 (stereo unspecified)	-1.8	69.2*
COc1cccc(-c2cc(C3CCN(C(=O)NCc4ccc(C)cc4)CC3)[nH]n2)c1	-5.0	27.3
C=CCc1cc(OC)ccc1OCCN1CCN(C)CC1	-4.0	3.2
